Source: PubChem BioAssay
The sample as a whole holds a higher share of hits than the screen did.
Chlamy TAG: algal TAG accumulation induction | Chlamydomonas reinhardtii TAG, Nile Red fluorescence, 72 h | calls only at 10 µM (by protocol) | hit rate 0.84% among 44,000; call rule not given here;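 also: hits raise Nile Red signal meaning more stored TAG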
Calls only; i = inactive; + = active, no number.

SMILES	Chlamy TAG
C=CCc1cc(C)ccc1OCCCCN1CCN(C)CC1	i
CCOc1cc(N2CCOCC2)c(OCC)cc1N	i
N#C/C(=C/c1ccc(Br)cc1)c1nc(-c2cccs2)cs1	i
Clc1cccc(N2CCN(C3Cc4ccccc4C3)CC2)c1	i
CN(CCC#N)C12CC3CC(CC(C3)C1)C2	+
O=[N+]([O-])c1ccccc1S(=O)(=O)N1CCN(S(=O)(=O)c2ccccc2)CC1	i
Cc1cc(C)c(NC(=O)COc2ccccc2C)c(Cl)c1	i
Cc1c(C(=O)Nc2ccc(F)c(F)c2)cccc1[N+](=O)[O-]	+
Cc1ccc(OCCCCN2CCOCC2)cc1	+
CC1CN(CC(O)COCc2ccc(Cl)cc2)CC(C)O1 (stereo not given)	i
N#C/C(=C\c1ccc([N+](=O)[O-])cc1)c1nc(-c2ccc(F)cc2)cs1	i
Cc1ccc(S(=O)(=O)n2ccc(C)n2)cc1	i
Cc1ccc(NC(=O)CSc2nnc(-c3ccc(Cl)cc3Cl)n2N)c(C)c1	+
Cc1ccsc1/C=C(\C#N)c1nc(-c2ccc([N+](=O)[O-])cc2)cs1	+
O=C1C(=O)N(Cc2ccc(F)cc2)c2ccc(Br)cc21	i
CCOC(=O)N1CCN(CC(O)COc2ccc(Cl)cc2Cl)CC1 (stereo not given)	i
Cc1ccc(OCCCn2ccnc2)c(Br)c1	+
COc1cc(CN2CCN(Cc3cccc([N+](=O)[O-])c3)CC2)cc(OC)c1OC	i
COc1ccc(OCCCCN2CCCCC2)cc1	i
CCC(=O)Nc1ccc(NC(=O)CC)cc1	i
COc1ccc(NC(=O)c2cccc(C(=O)Nc3ccc(OC)cc3)c2)cc1	i
CCc1ccc(NS(=O)(=O)c2cc(Br)ccc2OC)cc1	i
C/C=C(\C)CN1CCN(Cc2ccccc2)CC1	i
C=CCc1cccc(C)c1OCCCN1CCCC1	i
Cc1ccccc1OCC(=O)Nc1ccccc1[N+](=O)[O-]	i
SMILES	Chlamy TAG
CC(C)(C)c1ccc(OCC(O)CN2CCN(CCO)CC2)cc1 (stereo not given)	+
CC1(C)Cc2c(sc3nc(NN)nc(NN)c23)CO1	i
COc1ccc(CN2CCN(Cc3cccc([N+](=O)[O-])c3)CC2)cc1	i
O=C(Nc1ccc(Br)cc1)c1ccccc1Cl	+
O=[N+]([O-])c1ccc(CNC2CCCC2)cc1	+
CCOc1ccc(OCCOCCN2CCN(C)CC2)cc1	i
Cc1ccc2nc(NC(=O)NC3CCCCC3)sc2c1	i
CN1CCC(N(C)Cc2cc(Cl)ccc2O)CC1	+
COc1ccc(C(=O)Nc2ccccc2C(C)C)cc1[N+](=O)[O-]	i
Cc1ccc(C(=O)Nc2ccccc2F)c(Cl)c1	i
Cc1cc(C)c(C)c(OCC(=O)NCCN2CCOCC2)c1	i
CC(CCN1CCCC(CO)C1)c1ccccc1 (stereo not given)	i
Cc1cc(Br)ccc1OCCCCN1CCOCC1	i
CC(=O)Nc1ccc(NC(=O)COc2ccc(C)c(C)c2)cc1	i
COc1ccc(OCCCN2CCCCC2)cc1	+
O=C(Nc1ccccc1[N+](=O)[O-])c1cccc(S(=O)(=O)N2CCc3ccccc3C2)c1	i
Cc1cc(Br)ccc1OCCCN1CCN(C)CC1	+
O=C(Nc1ccc2oc(-c3ccc(F)cc3)nc2c1)c1ccccc1[N+](=O)[O-]	i
Cc1ccc(OCCCCN2CCCC2)c([N+](=O)[O-])c1	i
O=C(CN1CCCCC1)Nc1ccccc1NC(=O)CN1CCCCC1	i
Cc1ccc(NC(=O)CN2CCN(c3ccc(F)cc3)CC2)cc1	i
c1ccc(OCCCN2CCCCC2)cc1	i
CC(C)c1ccc(OCCOCCN2CCN(C)CC2)cc1	i
CCc1nccn1S(=O)(=O)c1cccc(Cl)c1Cl	i
O=[N+]([O-])c1ccc(CN2CCN(C3CCCCCC3)CC2)cc1	+
SMILES	Chlamy TAG
Cc1cc(Cl)c(OCCOCCN2CCN(C)CC2)c(Br)c1	+
O=C1CC(Cc2ccccc2)C(=O)N1Cc1cccnc1 (stereo not given)	i
COc1ccccc1CN1CCC(C(=O)N(CCN(C)C)Cc2ccccc2)CC1	i
OC(COc1ccccc1Br)CN(C1CCCCC1)C1CCCCC1 (stereo not given)	i
COc1ccc(CCNS(=O)(=O)c2ccc(SC)cc2)cc1	i
Cc1cccc(NC2=C([N+](=O)[O-])CS(=O)(=O)C2)c1	i
Nc1nnc(-c2ccc([N+](=O)[O-])cc2)s1	i
Cc1cccc(OCCCCN2CCCCC2)c1	i
CC(C)(C)c1ccc(OCC(O)CN)cc1 (stereo not given)	i
COc1ccc(Cl)cc1S(=O)(=O)NCc1cccnc1	i
CCC(CC)C(=O)NCc1ccccc1	i
Ic1ccc(OCCCN2CCOCC2)cc1	i
Cc1ccc(Cl)c(OCC(O)Cn2nnc3ccccc32)c1 (stereo not given)	i
Cc1cc(C(C)(C)C)ccc1OCCCN1CCN(C)CC1	i
Clc1cc(Br)ccc1OCCN1CCOCC1	i
COc1ccccc1CC(=O)NCc1ccc(Cl)cc1	i
CN(C)S(=O)(=O)c1cc(C(=O)O)c(Cl)cc1Cl	i
O=C(Nc1ccc(Cl)cc1)c1ccccc1Br	i
Cc1ccc2nc(NC(=O)C3CC3)sc2c1	+
CCCOc1ccc(C(=O)Nc2ccc(F)cc2F)cc1	i
